Reference: PubChem BioAssay AID1159580 (chemical genetic matrix, 2015)
Screen size: about 5,500 compounds; about 2,000 (36%) were called active. Not shown: some 18% with an inconclusive outcome. Cut-off read from the data, not from the text of the source: active = normalized growth mostly below about 0.91 (no sharp cut-off); inconclusive = no clear call, values can overlap the other calls; inactive = mostly above about 0.92. The list shows a part of the results.

Assay: chemical genetic growth profiling, strain panel (AID 1159580);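 note: tested at 20 µM; growth read once vehicle control cultures reached saturation at 30 °C; 1 = growth at the plate median or of vehicle wells; lower values mean less growth of the strain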
Details: growth OD

Measured: normalized growth

CCCCC(=O)N(Cc1ccc(-c2ccccc2-c2nn[nH]n2)cc1)[C@H](C(=O)O)C(C)C
inactive: S. cerevisiae deletion strains, locus YJR066W, strain TOR1, hits give low values 0.959 | S. cerevisiae deletion strains, locus YJR075W, strain HOC1, hits give low values 1 | S. cerevisiae deletion strains, locus YKL009W, strain mrt4, hits give low values 0.968 | S. cerevisiae deletion strains, locus YKL068W, hits give low values 0.964 | S. cerevisiae deletion strains, locus YKL085W, strain MDH1 (second series), hits give low values 0.959 | S. cerevisiae deletion strains, locus YKL085W, strain MDH1, hits give low values 0.959 | S. cerevisiae deletion strains, locus YKL160W, strain elf1, hits give low values 1.01 | S. cerevisiae deletion strains, locus YKL190W, strain CNB1, hits give low values 0.986 | S. cerevisiae deletion strains, locus YKR001C, strain vps1, hits give low values 0.987 | S. cerevisiae deletion strains, locus YKR026C, strain gcn3, hits give low values 0.985 | S. cerevisiae deletion strains, locus YKR091W, strain srl3, hits give low values 0.981 | S. cerevisiae deletion strains, locus YLL001W, strain dnm1, hits give low values 0.993 | S. cerevisiae deletion strains, locus YLL026W, hits give low values 0.998 | S. cerevisiae deletion strains, locus YLL041C, strain sdh2, hits give low values 1 | S. cerevisiae deletion strains, locus YLR027C, strain aat2, hits give low values 0.999 | S. cerevisiae deletion strains, locus YLR039C, strain RIC1, hits give low values 0.963 | S. cerevisiae deletion strains, locus YLR058C, strain SHM2, hits give low values 1 | S. cerevisiae deletion strains, locus YLR102C, strain apc9, hits give low values 0.975 | S. cerevisiae deletion strains, locus YLR113W, strain HOG1, hits give low values 0.987 | S. cerevisiae deletion strains, locus YLR221C, strain rsa3, hits give low values 0.977 | S. cerevisiae deletion strains, locus YLR258W, strain gsy2, hits give low values 0.989 | S. cerevisiae deletion strains, locus YLR262C, strain YPT6 (second series), hits give low values 1 | S. cerevisiae deletion strains, locus YLR262C, strain YPT6, hits give low values 0.981 | S. cerevisiae deletion strains, locus YLR268W, strain sec22, hits give low values 0.977 | S. cerevisiae deletion strains, locus YLR320W, strain mms22, hits give low values 0.993 | S. cerevisiae deletion strains, locus YLR330W, strain CHS5, hits give low values 0.99 | S. cerevisiae deletion strains, locus YLR342W, strain FKS1 (second series), hits give low values 1.01 | S. cerevisiae deletion strains, locus YLR342W, strain FKS1, hits give low values 1.02 | S. cerevisiae deletion strains, locus YLR357W, strain rsc2, hits give low values 0.976 | S. cerevisiae deletion strains, locus YLR370C, strain arc18, hits give low values 1 | S. cerevisiae deletion strains, locus YLR371W, strain rom2, hits give low values 0.977 | S. cerevisiae deletion strains, locus YLR384C, strain iki3, hits give low values 1.01 | S. cerevisiae deletion strains, locus YLR418C, strain cdc73, hits give low values 0.989 | S. cerevisiae deletion strains, locus YML016C, strain PPZ1, hits give low values 0.994 | S. cerevisiae deletion strains, locus YML032C, strain rad52, hits give low values 0.985 | S. cerevisiae deletion strains, locus YML120C, strain ndi1, hits give low values 0.981 | S. cerevisiae deletion strains, locus YML124C, strain tub3, hits give low values 0.985 | S. cerevisiae deletion strains, locus YMR058W, strain fet3, hits give low values 0.982 | S. cerevisiae deletion strains, locus YMR078C, strain ctf18, hits give low values 0.995 | S. cerevisiae deletion strains, locus YMR125W, strain sto1, hits give low values 0.932 | S. cerevisiae deletion strains, locus YMR129W, hits give low values 0.983 | S. cerevisiae deletion strains, locus YMR205C, strain PFK2, hits give low values 0.994 | S. cerevisiae deletion strains, locus YMR223W, strain ubp8, hits give low values 0.994 | S. cerevisiae deletion strains, locus YMR231W, strain pep5, hits give low values 1 | S. cerevisiae deletion strains, locus YMR263W, strain SAP30, hits give low values 0.975 | S. cerevisiae deletion strains, locus YMR307W, strain GAS1, hits give low values 1.04 | S. cerevisiae deletion strains, locus YNL067W, strain RPL9B, hits give low values 0.985 | S. cerevisiae deletion strains, locus YNL071W, strain lat1, hits give low values 0.991 | S. cerevisiae deletion strains, locus YNL128W, strain TEP1, hits give low values 0.969 | S. cerevisiae deletion strains, locus YNL153C, strain GIM3, hits give low values 0.991 | S. cerevisiae deletion strains, locus YNL183C, strain NPR1, hits give low values 0.956 | S. cerevisiae deletion strains, locus YNL209W, strain ssb2, hits give low values 0.989 | S. cerevisiae deletion strains, locus YNL233W, strain BNI4, hits give low values 0.995 | S. cerevisiae deletion strains, locus YNL248C, strain rpa49, hits give low values 0.947 | S. cerevisiae deletion strains, locus YNL250W, strain rad50, hits give low values 0.944 | S. cerevisiae deletion strains, locus YNL271C, strain bni1, hits give low values 0.98 | S. cerevisiae deletion strains, locus YNL298W, strain CLA4, hits give low values 0.971 | S. cerevisiae deletion strains, locus YNL307C, strain MCK1, hits give low values 0.98 | S. cerevisiae deletion strains, locus YNL322C, strain KRE1 (second series), hits give low values 0.988 | S. cerevisiae deletion strains, locus YNL322C, strain KRE1, hits give low values 0.981 | S. cerevisiae deletion strains, locus YNR049C, strain mso1, hits give low values 0.965 | S. cerevisiae deletion strains, locus YNR052C, strain pop2, hits give low values 0.991 | S. cerevisiae deletion strains, locus YOL006C, strain TOP1, hits give low values 1.01 | S. cerevisiae deletion strains, locus YOL012C, strain htz1 1.43 | S. cerevisiae deletion strains, locus YOL147C, strain pex11, hits give low values 0.98 | S. cerevisiae deletion strains, locus YOR001W, strain rrp6, hits give low values 0.988 | S. cerevisiae deletion strains, locus YOR061W, strain CKA2, hits give low values 0.985 | S. cerevisiae deletion strains, locus YOR069W, strain VPS5, hits give low values 0.989 | S. cerevisiae deletion strains, locus YOR070C, strain gyp1, hits give low values 0.994 | S. cerevisiae deletion strains, locus YOR080W, strain dia2, hits give low values 0.988 | S. cerevisiae deletion strains, locus YOR083W, strain WHI5, hits give low values 1.01 | S. cerevisiae deletion strains, locus YOR106W, strain vam3, hits give low values 0.998 | S. cerevisiae deletion strains, locus YOR136W, strain idh2, hits give low values 0.991 | S. cerevisiae deletion strains, locus YOR144C, strain elg1, hits give low values 0.988 | S. cerevisiae deletion strains, locus YOR231W, strain MKK1, hits give low values 0.963 | S. cerevisiae deletion strains, locus YOR265W, strain rbl2, hits give low values 0.999 | S. cerevisiae deletion strains, locus YOR270C, strain vph1, hits give low values 0.997 | S. cerevisiae deletion strains, locus YOR290C, strain snf2, hits give low values 0.962 | S. cerevisiae deletion strains, locus YOR316C, strain cot1, hits give low values 0.98 | S. cerevisiae deletion strains, locus YPL051W, strain arl3, hits give low values 1.01 | S. cerevisiae deletion strains, locus YPL055C, strain LGE1, hits give low values 0.974 | S. cerevisiae deletion strains, locus YPL078C, strain atp4, hits give low values 0.989 | S. cerevisiae deletion strains, locus YPL106C, strain sse1, hits give low values 0.956 | S. cerevisiae deletion strains, locus YPL240C, strain hsp82, hits give low values 1 | S. cerevisiae deletion strains, locus YPL241C, strain CIN2, hits give low values 0.991 | S. cerevisiae deletion strains, locus YPL256C, strain CLN2, hits give low values 0.908 | S. cerevisiae deletion strains, locus YPR119W, strain clb2, hits give low values 0.991 | S. cerevisiae deletion strains, locus YPR141C, strain kar3, hits give low values 0.963 | S. cerevisiae deletion strains, locus YPR163C, strain tif3, hits give low values 0.978 | S. cerevisiae deletion strains, locus YPR167C, strain met16, hits give low values 0.976 | S. cerevisiae deletion strains, strain wtn01, hits give low values 0.96 | S. cerevisiae strains, strain wild type, hits give low values 0.973
